Data on 40 molecules can be found in PubChem BioAssay (NCATS).

Records with an inconclusive call do not appear. Where a call stands in place of a potency, no number is given. Activity calls are given as the source filed them. The call rests on the fitted dose curve; in most records, active means well fitted inhibition curve with a large enough effect; inconclusive means small, poorly fitted or top-dose-only effect; inactive means no such curve, though single readings can be large or run the other way. Where a SMILES comes first, the peptide text is derived from it. Bridges are numbered along the chain shown (N, C = ends). [ ]: non-standard residue; d: D form. The star is where a group is joined. X1 = CCC(C)C(N)C1=NC(C(=O)*)CS1; dOrn = NCCC[C@@H](N)C(=O)O
Potency means the concentration at half of the fitted maximal effect.

The assay in a line: qHTS to identify inhibitors of the type 1 interferon - major histocompatibility complex class I in skeletal muscle: primary screen against the NCATS Mechanism Interrogation Plate v5.0 (MIPE) Libary (AID 1347411). Further: nearly all actives have a fitted effect of over 65% in size. The conditions noted are these: iHSKM cells + IFN-b, HiBiT-tagged MHC-I luminescence, 24 h; series mostly up to 45.8 µM. From the text:
Assay Submitter (PI): Travis B. Kinder Ph.D. & James Inglese Ph.D.
Assay Development and Screening Technology Laboratory (ADST)
National Center for Advancing Translational Sciences (NCATS), Rockville, MD
National Institute of Health (NIH), Bethesda, Maryland
Idiopathic inflammatory myopathies, collectively referred to as myositis, are a group of rare autoimmune diseases characterized by skeletal muscle inflammation, weakness, and usually accompanied by systemic pathologies of the skin, lungs, or vasculature. Current immunosuppressive therapies and glucocorticoids are often not curative and are accompanied by harsh side effects, especially in children with juvenile myositis. We initiated a drug repurposing and development program to identify more targeted, less toxic therapeutics to treat myositis. Although its cause is not known, muscle from a subset of patients have an abundance of the inflammatory type 1 interferon (IFN) and a down-stream product major histocompatibility complex class I (MHC class I), which are both thought to contribute to damage and weakness. We conducted quantitative high throughput screening on 6,576 compounds (4,679 unique) through a series of cell-based assays to identify those that inhibit the IFN-stimulated expression of MHC class I in muscle precursor cells (myoblasts). The compound identification and evaluation strategy utilized a primary screen with reporter-tagged MHC class I in genome-engineered myoblasts, ATP content counter screen for viability, HLA-ABC immunofluorescence secondary screen, and HLA-B RT-qPCR tertiary screen.
The primary screen utilized CRISPR/Cas9 genome-engineering of immortalized human myoblasts, C25cl48, where a pro-luminescent reporter HiBit was fused to the C-terminus of endogenous MHC class I allele HLA-B*08:01 (HLA-B HiBit myoblasts). HiBit is an 11 amino acid fragment of NanoLuc luminescent reporter (Promega Corporation), and when complexed to the larger LgBit fragment, the reconstituted enzyme produces light in the presence of furimazine substrate (Schwinn et al., 2018). Briefly, HLA-B HiBit myoblasts were plated into 1536-well plates, treated with 4.0 ng/ml human IFN-beta and 2,480 compounds from the NCATS Mechanism Interrogation Plate v5.0 (MIPE5.0) in an 11-point, 1:3 titration with a high final concentration of 46 uM. After 24 hrs of treatment, cells were assayed by Nano-Glo HiBiT Lytic Detection System (Promega) and luminescence measured by a ViewLux 1430 Ultra HTS (Perkin Elmer).
Schwinn MK, Machleidt T, Zimmerman K, Eggers CT, Dixon AS, Hurst R, Hall MP, Encell LP, Binkowski BF, Wood K V. 2018. CRISPR-Mediated Tagging of Endogenous Proteins with a Luminescent Peptide. ACS Chem Biol 13:467-474. doi:10.1021/acschembio.7b00549
PROTOCOL TABLE (as described by Inglese et al., 2007)
SEQUENCE No. (e.g., 1, 2, 3, etc.); […] (e.g., Cells, Incubation, Reagent, etc.); VALUE; DESCRIPTION
1a; Cells; 5 uL; Use a Multidrop Combi (Thermo Scientific) to seed 300 cells/well into 24 Greiner 1536 well white/solid bottom, high base, TC plates in 5 ul/well of iHSKM growth medium (GM) without dexamethasone into columns 1+2. Add metal lids with gas-exchange holes
1b; Cells; 5 uL; Use a Multidrop Combi (Thermo Scientific) to seed 300 cells/well into 24 Greiner 1536 well white/solid bottom, high base, TC plates in 5 ul/well of iHSKM GM without dexamethasone + 4 ng/ml IFN-b into columns 3 - 48. Add metal lids with gas-exchange holes
2; Incubate; 1 hr; Incubate at 37 C, 5% CO2, 95% RH
3; Compounds; 23 nl; Use Pin Tool (Wako) to transfer DMSO control, ruxolitinib IFN-b inhibitor control [High Concentration = 80 uM final, 16-pt, 1:2 in duplicate], and library compounds in DMSO
4; Incubate; 24 hrs; Incubate at 37 C, 5% CO2, 95% RH
5; Dispense; 2.5 ul; Use BioRAPTR FRD (Beckman Coulter) to add HiBit lytic reagent
6; Incubate; 10 min; Incubate in the dark at ambient temperature for lysis
7; Detector; 5 sec; Measure luminescence with ViewLux 1430 Ultra HTS (Perkin Elmer). […]
In the case of `O=C(O)C[C@H](O)C[C@H](O)/C=C/c1c(C2CC2)nc2ccccc2c1-c1ccc(F)cc1`, the Potency result was “inactive”.
Take `CCC(C)C(N)C1=NC(C(=O)N[C@@H](CC(C)C)C(=O)N[C@H](CCC(=O)O)C(=O)N[C@H](C(=O)N[C@H]2CCCCNC(=O)[C@H](CC(N)=O)NC(=O)[C@@H](CC(=O)O)NC(=O)[C@H](Cc3cnc[nH]3)NC(=O)[C@@H](Cc3ccccc3)NC(=O)[C@H]([C@@H](C)CC)NC(=O)[C@@H](CCCN)NC2=O)[C@@H](C)CC)CS1` (stereo not given in full) (X1-L[dE]IK[dOrn]I[dF]H[dD]N; lactam 4-C): the Potency result was “inactive”.
Turning to `CCN(c1cc(C#CCN2CCOCC2)cc(C(=O)NCc2c(C)cc(C)[nH]c2=O)c1C)C1CCC(N(C)CCOC)CC1` (stereo not given), the Potency entry was “inactive”.
Consider `Cc1nnc(C(C)C)n1C1CC2CCC(C1)N2CC[C@H](NC(=O)C1CCC(F)(F)CC1)c1ccccc1` (stereo not given in full), for which the Potency entry was “inactive”.
Consider `O=c1ccn([C@@H]2O[C@H](CO)[C@@H](O)[C@H]2O)c(=O)[nH]1`, for which the Potency entry is “inactive”.
For `CC(=O)c1cnc2ccc(-c3cc(Cl)c(O)c(Cl)c3)nc2c1NC1CCC(CN(C)C)CC1` (stereo not given), the Potency is 0.151 µM (active).
In the case of `CNC(=O)c1ccc(Nc2ncc(C(F)(F)F)c(NCc3nccnc3N(C)S(C)(=O)=O)n2)cc1`, the Potency was 5.23 µM (active).
In the case of `COc1ncc(-c2ccc3c(Nc4cc(Oc5cc(F)cc(F)c5)cc(C(=O)O)c4)c(S(=O)(=O)NC4CC4)cnc3c2)c(OC)n1` it was “inactive”; in that of `Cc1nnc(C(C)C)n1C1CC2CCC(C1)N2CCC(NC(=O)C1CCC(F)(F)CC1)c1ccccc1` (stereo not given), “inactive”; in that of `O=C(O)c1ccc(CCCc2ccc(OCCc3ccc(F)cc3)cc2)o1`, “inactive”.
Regarding `CN(C)C/C=C/C(=O)Nc1ccc(C(=O)Nc2cccc(Nc3ncc(Cl)c(-c4c[nH]c5ccccc45)n3)c2)cc1`, the Potency was 0.294 µM (active).
For `Cc1cc(Nc2ncc(Cl)c(Nc3ccccc3S(=O)(=O)C(C)C)n2)c(OC(C)C)cc1C1CCNCC1`, the Potency was 20.8 µM (active).
Under `O=C(NC[C@H](O)CN1CCc2ccccc2C1)c1cc(NC2COC2)ncn1` stands “inactive”; under `CCOC(=O)[C@H]1O[C@@H]1C(=O)N[C@@H](CC(C)C)C(=O)NCCC(C)C`, “inactive”; under `OCc1ccccc1O[C@@H]1O[C@H](CO)[C@@H](O)[C@H](O)[C@H]1O`, “inactive”.
Take `CN1C(=O)N[C@@H](Cc2c[nH]c3c(Cl)cccc23)C1=O`: the Potency entry was “inactive”.
For the molecule `COc1cc2c(Nc3ccc(Cl)c(Cl)c3F)ncnc2cc1OCC1C[C@@H]2CN(C)C[C@@H]2C1` (stereo not given in full), the Potency is 20.8 µM (active).
Turning to `OC[C@H]1O[C@@H](n2cnc3c2NC=NC[C@H]3O)C[C@@H]1O`, the Potency result is “inactive”.
With `C=C1CC[C@@H]2[C@](C)(CO)[C@H](O)CC[C@@]2(C)[C@@H]1C/C=C1/C(=O)OC[C@H]1O`, the Potency was 11.7 µM (active).
On to `CON(C)C(=O)N1N=C(c2cc(F)ccc2F)S[C@@]1(CCCN)c1ccccc1`, for which the Potency result is “inactive”.
In the case of `CC(C)(O)CNc1nc(Nc2ccnc(C(F)(F)F)c2)nc(-c2cccc(C(F)(F)F)n2)n1` it was “inactive”.
Regarding `COc1cc2c(cc1O)CCN[C@]21CS[C@@H]2c3c(OC(C)=O)c(C)c4c(c3[C@H](COC1=O)N1[C@@H]2[C@H]2c3c(cc(C)c(OC)c3O)C[C@@H]([C@@H]1O)N2C)OCO4`, the Potency was 0.0848 µM (active).
Turning to `NC1CCC(N[C@@H]2C[C@H]2c2ccccc2)CC1` (stereo not given in full), the Potency result was “inactive”.
As to `Cc1nn(C)c(COc2ccc(N3CCN(S(=O)(=O)N(C)C)CC3)cc2)c1-c1cccc2c(CCCOc3cccc4ccccc34)c(C(=O)O)n(CCN3CCOCC3)c12`, the Potency entry is “inactive”.
As for `N#Cc1ccnc(N2C(=O)CC[C@H]2C(=O)N(c2cncc(F)c2)[C@H](C(=O)NC2CC(F)(F)C2)c2ccccc2Cl)c1`, the Potency result was “inactive”.
For `CCS(=O)(=O)N1CCC([C@@H](C)n2c(C)c(C(=O)NCc3c(OC)cc(C)[nH]c3=O)c3ccccc32)CC1`, the Potency entry was “inactive”.
For the molecule `CN1CC[C@@H](NC(=O)Nc2ccc(C#N)cc2)C[C@@H]1c1nc2ccccc2[nH]1`, the Potency entry was “inactive”.
On to `OC[C@H]1O[C@@H](Oc2cc(O)cc(/C=C/c3ccc(O)cc3)c2)[C@H](O)[C@@H](O)[C@@H]1O`, for which the Potency entry was “inactive”.
On to `O=C(C1CC1)N1CC[C@@H](Cc2n[nH]c(=O)n2-c2ccc(-c3ccc4occc4c3)cc2)C1`, for which the Potency entry is “inactive”.
With `C[C@H]1CN(C[C@H](Cc2ccccc2)C(=O)NCC(=O)O)CC[C@@]1(C)c1cccc(O)c1`, the Potency entry is “inactive”.
With `CCCCC(=O)OCC(=O)[C@]1(O)Cc2c(O)c3c(c(O)c2[C@@H](O[C@H]2C[C@H](NC(=O)C(F)(F)F)[C@H](O)[C@H](C)O2)C1)C(=O)c1c(OC)cccc1C3=O`, the Potency was 10.4 µM (active).
On to `C[C@H](CCC(=O)O)[C@H]1CC[C@H]2[C@@H]3[C@H](O)C[C@@H]4C[C@H](O)CC[C@]4(C)[C@H]3CC[C@]12C`, for which the Potency result was “inactive”.
As to `C[C@H]1[C@H](C)CC[C@]2(C(=O)O)CC[C@]3(C)C(=CC[C@@H]4[C@@]5(C)C[C@@H](O)[C@H](O)[C@@](C)(CO)[C@@H]5CC[C@]43C)[C@H]12`, the Potency entry is “inactive”.
With `CCNC(=O)CCC/C=C\C[C@@H]1[C@@H](/C=C/C(O)CCc2ccccc2)[C@@H](O)C[C@@H]1O` (stereo not given in full), the Potency entry is “inactive”.
Under `Cc1c(-c2ccnn2C)cc(C(=O)NCc2ccc(S(C)(=O)=O)cn2)c(=O)n1-c1cccc(C(F)(F)F)c1` stands “inactive”; under `CC1(C)O[C@@H]2C[C@H]3[C@@H]4CCC5=CC(=O)C=C[C@]5(C)[C@H]4[C@@H](O)C[C@]3(C)[C@]2(C(=O)CO)O1`, “inactive”.
As to `CCCCN(CCCC)C(=O)CN1C[C@H](c2ccc3c(c2)OCO3)[C@@H](C(=O)O)[C@@H]1c1ccc(OC)cc1`, the Potency result was “inactive”.
As to `O=C(O)c1cnn(-c2nc3cc(OC(F)(F)F)c(Cl)cc3[nH]2)c1`, the Potency entry is “inactive”.
Under `Cc1cc(C)cc(NC(=O)Cc2ccc(OC(C)(C)C(=O)O)cc2)c1` stands “inactive”; under `CC1=C(/C=C/C(C)=C/C=C/C(C)=C/C=C/C=C(C)/C=C/C=C(C)/C=C/C2=C(C)CCCC2(C)C)C(C)(C)CCC1`, “inactive”.
